The values below come from PubChem BioAssay (Tox21).

Unmarked numbers belong to inactive results. Records with an inconclusive call do not appear. Calls of active or inactive are those of the source. Unless noted, calls follow the shape of the dose curve; as a rule, active = well fitted curve in the direction sought with a large enough effect in the repeat runs; inconclusive = weak or mixed curves; inactive = no such curve, though single readings can be large; an effect the other way counts as inactive or inconclusive.

Assay [1] is described as follows: qHTS assay for small molecules that induce genotoxicity in human embryonic kidney cells expressing luciferase-tagged ATAD5 (AID 651632). Also: nearly all actives have a fitted effect of over 15% in size. The gist of the method: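 Quantitative HTS in HEK293T expressing luciferase-tagged ATAD5, whose levels rise upon DNA damage. Exposure ran 16 hr at 37C and 5% CO2, with luminescence read 30 min after Amplite addition at room temperature.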
In general terms: Quantitative high-throughput screening tests each substance at several concentrations.

Assay [2] in a line: qHTS assay for small molecule agonists of the p53 signaling pathway - cell viability (AID 651633; calls by dose curve;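 also: p53RE-bla HCT reporter cells with a stable beta-lactamase p53 reporter; series mostly up to about 83 µM; nearly all actives have a fitted effect of over 30% in size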). The essentials: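 p53RE-bla cells, seeded at 4,000 per well and rested 5 h at 37 C/5% CO2, received compounds in DMSO for 16 h at 37 C. CellTiter-Glo was then added, and luminescence was read after 30 min at room temperature to gauge cytotoxicity.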
A short description of assay [3]: qHTS assay for small molecules that induce genotoxicity in human embryonic kidney cells expressing luciferase-tagged ATAD5 - cell viability (AID 651634; calls by dose curve; also: nearly all actives have a fitted effect of over 25% in size; also: potency is read from the fitted curve at half-maximal effect). The essentials:
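After 15.5 hr incubation with compound at 37C, 5% CO2, HEK293T ATAD5-luciferase cells received CellTiter-Fluor reagent; fluorescence intensity was quantified following 30 min at 37C.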

Assay [4] can be described thus: qHTS assay for small molecule disruptors of the mitochondrial membrane potential - cell viability (AID 720634; calls by dose curve;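 also: human HepG2 liver cancer cells; series mostly up to about 83 µM; nearly all actives have a fitted effect of over 20% in size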). The essentials:
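ATP-based luminescent viability readout (CellTiter-Glo, 30 min, room temperature) in HepG2 cells multiplexed with the m-MPI membrane potential dye; compound exposure lasted 1 hr at 37 C.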

A short description of assay [5]: qHTS assay to test for compound auto fluorescence at 590 nm (red) in HepG2 cells (AID 720674). The gist of the method:
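Intrinsic compound fluorescence in the red window (Ex/Em 540/590 nm) is measured in attached HepG2 cells exposed for 1 hr, DMSO vehicle as baseline, benchmarked to Rose Bengal sodium.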

The nature of assay [6]: qHTS assay to test for compound auto fluorescence at 535 nm (green) in HepG2 cells (AID 720675).
Assay [7] in a line: qHTS assay to test for compound auto fluorescence at 460 nm (blue) in HEK293 cells (AID 720678). The gist of the method: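 HEK293 cells (2,000 per well, medium with 10% dialyzed FBS) attached for 4-5 hr at 37C, then received compound and stood overnight at 37C, 5% CO2. Blue fluorescence was read at Ex/Em 405/460 nm and expressed relative to triamterene.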
The nature of assay [8]: qHTS assay to test for compound auto fluorescence at 590 nm (red) in HEK293 cells (AID 720679). The gist of the method: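 HEK293 cells (2,000/well, medium with 10% dialyzed FBS) attached for 4-5 hr at 37C, received 23 nL compound and were incubated overnight at 37C, 5% CO2. Red fluorescence was then read at 540/590nm Ex/Em, referenced to Rose Bengal sodium.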
A short description of assay [9]: qHTS assay to test for compound auto fluorescence at 535 nm (green) in HEK293 cells (AID 720680).
The nature of assay [10]: qHTS assay to test for compound auto fluorescence at 460 nm (blue) in HEK293 cell free culture (AID 720681). The gist of the method: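 Test compounds were pinned into cell-free culture medium (DMEM with 10% FBS) and fluorescence was read directly at Ex/Em 405/460 nm. Signals were expressed as fluorescence equivalents of triamterene, with DMSO vehicle as control.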
Assay [11] is described as follows: qHTS assay to test for compound auto fluorescence at 535 nm (green) in HEK293 cell free culture (AID 720682). The essentials:
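Compounds were pin-transferred into cell-free DMEM with 10% FBS, and green fluorescence was read at excitation 485 nm and emission 535 nm. Intensities were expressed as fluorescein-equivalent values.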

A short description of assay [12]: qHTS assay to test for compound auto fluorescence at 590 nm (red) in HEK293 cell free culture (AID 720683). The essentials: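 Tox21 10K library compounds were pinned into cell-free DMEM with 10% FBS and fluorescence was read at excitation 540 nm. Activity is expressed as Rose Bengal sodium equivalency.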
The nature of assay [13]: qHTS assay to test for compound auto fluorescence at 590 nm (red) in HepG2 cell free culture (AID 720684). The gist of the method:
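Readout: intrinsic compound fluorescence at 590 nm emission after 540 nm excitation, scaled to Rose Bengal sodium. Matrix was cell-free MEM with 10% FBS; DMSO vehicle wells served as control.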

A short description of assay [14]: qHTS assay to test for compound auto fluorescence at 460 nm (blue) in HepG2 cell free culture (AID 720685). The gist of the method: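 Cell-free plates of MEM plus 10% FBS received 23 nL compound or DMSO vehicle; blue-channel (405/460 nm) intensity scored against triamterene as reference fluorophore.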
A short description of assay [15]: qHTS assay to test for compound auto fluorescence at 535 nm (green) in HepG2 cell free culture (AID 720686).
The nature of assay [16]: qHTS assay to test for compound auto fluorescence at 460 nm (blue) in HepG2 cells (AID 720687). The essentials:
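Cells (2,000/well in MEM with 10% FBS) attached overnight at 37 C, then were exposed to compound or DMSO for 1 hr at 37 C, 5% CO2. Fluorescence read at Ex/Em 405/460 nm, expressed as triamterene-equivalent signal.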

Assay [17] has as its target Glucocorticoid receptor (Homo sapiens) (UniProt P04150). Description: qHTS assay to identify small molecule agonists of the glucocorticoid receptor (GR) signaling pathway (AID 720691; active = well fitted activation curve with a large enough effect in the signal ratio in the repeat runs, not every such curve was filed as active; the % refers to the signal ratio). The gist of the method:
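Cells: GR-bla HeLa, endogenous GR with stably integrated GRE-beta-lactamase reporter. Treatment 18 h, 37 C, compounds delivered in DMSO. Detection via LiveBLAzer B/G FRET substrate, 2 h RT, fluorescence intensity.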

A short description of assay [18]: qHTS assay for small molecule disruptors of the mitochondrial membrane potential (AID 720635). The gist of the method: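 HepG2 cells (2,000/well) attached overnight at 37C, then took compound for 1 hr at 37C, 5% CO2. Mito-MPS dye was added for 30 min; fluorescence was read at 490/535 nm (monomers) and 540/590 nm (aggregates).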
Assay [19] concerns the target Glucocorticoid receptor (Homo sapiens) (UniProt P04150). Put plainly: qHTS assay to identify small molecule antagonists of the glucocorticoid receptor (GR) signaling pathway (AID 720692; active = well fitted inhibition curve with a large enough effect in the signal ratio in the repeat runs, not every such curve was filed as active; the % refers to the signal ratio). The essentials: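 Quantitative HTS in antagonist format: HeLa cells expressing endogenous GR and a stably integrated GRE-bla reporter, stimulated with 5 nM dexamethasone (final) alongside test compounds for 18 h.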
% is scaled to controls: 0 for no effect and ±100 for the full control effect.

Glucocorticoid receptor (Homo sapiens), sequence (P04150 whole entry, looked up): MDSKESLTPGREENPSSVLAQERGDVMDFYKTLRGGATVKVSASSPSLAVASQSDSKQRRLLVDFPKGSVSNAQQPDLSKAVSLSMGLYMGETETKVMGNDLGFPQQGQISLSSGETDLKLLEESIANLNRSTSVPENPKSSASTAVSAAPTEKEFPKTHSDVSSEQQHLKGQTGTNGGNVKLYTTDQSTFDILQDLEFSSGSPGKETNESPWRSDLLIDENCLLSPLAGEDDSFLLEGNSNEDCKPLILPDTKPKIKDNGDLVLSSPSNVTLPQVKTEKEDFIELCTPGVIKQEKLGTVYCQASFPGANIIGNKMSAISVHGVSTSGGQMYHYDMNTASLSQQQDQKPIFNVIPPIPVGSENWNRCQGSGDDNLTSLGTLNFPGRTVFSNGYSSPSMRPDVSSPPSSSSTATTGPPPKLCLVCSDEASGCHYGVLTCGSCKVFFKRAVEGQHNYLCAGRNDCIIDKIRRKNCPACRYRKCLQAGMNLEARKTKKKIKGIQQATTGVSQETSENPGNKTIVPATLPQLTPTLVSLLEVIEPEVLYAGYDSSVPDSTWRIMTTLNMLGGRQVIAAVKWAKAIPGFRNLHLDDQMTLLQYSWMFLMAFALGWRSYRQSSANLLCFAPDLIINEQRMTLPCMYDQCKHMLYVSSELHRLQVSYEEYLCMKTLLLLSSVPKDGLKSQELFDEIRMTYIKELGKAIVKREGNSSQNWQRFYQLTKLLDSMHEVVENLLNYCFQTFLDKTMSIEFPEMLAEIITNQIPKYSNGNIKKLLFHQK

`CCCCOc1ccc(CC(=O)NO)cc1`: the Potency result in assay [1], in assay [2], in [4] and in assay [17] was “inactive” throughout. Besides, in assay [3], the Potency is 9.02 µM (active). Moreover, in assay [5], the fluorescence, relative to Rose Bengal is 0.376% [at 18.6 µM]. Also, the fluorescence, % of fluorescein control in [6] was 0.007% [at 18.6 µM]; in assay [15], -0.0407% [at 18.6 µM]. Besides, in assay [7], the fluorescence, % of triamterene is -0.0396% [at 18.6 µM]. Also, the fluorescence, % of fluorescent control was 0.184% [at 18.6 µM] in [8]; -0.0158% [at 18.6 µM] in assay [10]; -0.0389% [at 18.6 µM] in assay [12]; 0.0098% [at 18.6 µM] in assay [14]; -0.124% [at 18.6 µM] in assay [16]. The fluorescence, % of fluorescein in [9] was 0.0125% [at 18.6 µM]. Further, in assay [11], the activity change was 0.0033% [at 18.6 µM]. In [13], the fluorescence, % of Rose Bengal is -0.259% [at 18.6 µM].
As to `NC(N)=N/N=C/c1c(Cl)cccc1Cl`, the Potency result in assay [1], in assay [2], in [3], in assay [4], in [7] and in [10] was “inactive” each time. Besides, in [14], the Potency result was “inactive”. The outcome in [5], in assay [6], in [8], in assay [11], in assay [12] and in assay [13] was inactive. In addition, the compound was classed as inactive in [15].
Consider `Cc1occc1S`, for which the Potency result in [1], in assay [2], in assay [3], in assay [4], in assay [18] and in assay [7] was “inactive” throughout. The Potency result in [14], in assay [17] and in [19] was “inactive” throughout. Moreover, the compound was classed as inactive in assay [6], in assay [8], in assay [9], in [11], in assay [12] and in assay [13]. In addition, the call in [15] was inactive.
For the compound `CC(=O)/C=C/C1C(C)=CCCC1(C)C` (stereo not given), the Potency entry in assay [1], in [2], in [3], in assay [4], in [7] and in [10] was “inactive” in each case. Moreover, the Potency entry in [14] and in [16] was “inactive” each time. Further, the compound was classed as inactive in assay [5], in assay [6], in assay [9], in assay [11], in assay [12] and in assay [13]. Moreover, in [15], the call was inactive.
Regarding `O=C(O)C(c1ccc(Cl)cc1)c1ccc(Cl)cc1`, the Potency result in assay [1], in [2], in assay [3], in [4], in assay [7] and in assay [10] was “inactive” in each case. The Potency result in assay [14] and in [16] was “inactive” in each case. In addition, the result in assay [5], in assay [6], in assay [8], in assay [9], in [12] and in assay [13] was inactive. In assay [15], the result was inactive.
With `CCCCCC/C=C/C=O`, the Potency entry in assay [1], in [2], in assay [3], in assay [4], in assay [7] and in assay [10] was “inactive” each time. Further, the Potency result in assay [14], in assay [16] and in [17] was “inactive” throughout. In addition, the call in assay [5], in assay [6], in [8], in [11], in assay [12] and in assay [13] was inactive. Besides, the compound was classed as inactive in [15].
Take `CCCCCCCCCCCCCCCCCBr`: the Potency entry in [1], in [2], in assay [3], in [4], in assay [17] and in [19] was “inactive” throughout. The fluorescence, relative to Rose Bengal in assay [5] is -0.244% [at 18.6 µM]. The figures for the fluorescence, % of fluorescein control in assay [6] and in assay [15] were -0.0441% [at 18.6 µM] and 0.134% [at 18.6 µM], respectively. In addition, the fluorescence, % of triamterene in assay [7] is 0.159% [at 18.6 µM]. Moreover, the fluorescence, % of fluorescent control in [8] is 0.301% [at 18.6 µM]; in assay [10], -0.0559% [at 18.6 µM]; in assay [12], -0.288% [at 18.6 µM]; in assay [14] it was 0.0584% [at 18.6 µM]; in [16] it was 0.0228% [at 18.6 µM]. In addition, the fluorescence, % of fluorescein in assay [9] was 0.0114% [at 18.6 µM]. Besides, the fluorescence, % of Rose Bengal in [13] was 0.0382% [at 18.6 µM].
